Assay results taken from PubChem BioAssay (NCI).
Compounds without any hit were thinned out: in the full panel of roughly 83,000, 20% have a hit.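 Treatment: one concentration, 48 hours, 96-well format. Scoring: percent growth, with anything below 10 considered active.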 A number with no mark means an inactive call. Activity calls are given as the source filed them.

Tests used:
Experiment in all cases: NCI-60 one-dose screen, 48 h (100 = growth as untreated, 0 = no growth, -100 = all killed)
Details in all cases: 10 µM unless noted
HCT-15 colon = tested on: HCT-15 colon
HT29 colon = tested on: HT29 colon
SNB-19 CNS = tested on: SNB-19 CNS
U251 CNS = tested on: U251 CNS
PC-3 prostate = tested on: PC-3 prostate
SK-MEL-5 melanoma = tested on: SK-MEL-5 melanoma
UACC-62 melanoma = tested on: UACC-62 melanoma
LOX IMVI melanoma = tested on: LOX IMVI melanoma
SK-MEL-28 melanoma = tested on: SK-MEL-28 melanoma
SK-MEL-2 melanoma = tested on: SK-MEL-2 melanoma
EKVX NSCLC = tested on: EKVX NSCLC
SN12C renal = tested on: SN12C renal
UO-31 renal = tested on: UO-31 renal
TK-10 renal = tested on: TK-10 renal
ACHN renal = tested on: ACHN renal
CAKI-1 renal = tested on: CAKI-1 renal
A498 renal = tested on: A498 renal
CCRF-CEM leukemia = tested on: CCRF-CEM leukemia
MOLT-4 leukemia = tested on: MOLT-4 leukemia
SNB-75 CNS = tested on: SNB-75 CNS

Row | Compound | growth (HCT-15 colon) [%] | growth (HT29 colon) | growth (SNB-19 CNS) [%] | growth (U251 CNS) [%] | growth (PC-3 prostate) [%] | growth (SK-MEL-5 melanoma) | growth (UACC-62 melanoma) | growth (LOX IMVI melanoma) | growth (SK-MEL-28 melanoma) [%] | growth (SK-MEL-2 melanoma) | growth (EKVX NSCLC) [%] | growth (SN12C renal) [%] | growth (UO-31 renal) | growth (TK-10 renal) [%] | growth (ACHN renal) [%] | growth (CAKI-1 renal) | growth (A498 renal) | growth (CCRF-CEM leukemia) | growth (MOLT-4 leukemia) | growth (SNB-75 CNS) [%]
1 | O=C(Nc1ccc(CN2CCOCC2)c(C(F)(F)F)c1)c1nc2ccc3[nH]ncc3c2c2c1CCCC2 | 82.4 | 74.8% | 98.4 | 92 | 66.2 | 102% | 79.2% | 90.5% | 103 | 103% | 87.3 | 94.4 | 73% | 104 | 91.5 | 80.9% | 113% | 84.8% | 76.3% | 
2 | CCN(CC)CC(C)Nc1ccc(C)c2sc3ccccc3c(=O)c12 (centres undefined) | 32.5 | 26.8% | 53.8 | 37.4 | 47.6 | -68.1% (active) | 3.87% (active) | 23.3% | 38.9 | 116% | 81.8 | 49.6 | 19.5% | 68.1 | 37.8 | 39.3% | 60.1% | 34.4% | 24.6% | 
3 | COc1ccc(-c2cc(-c3ccc(Cl)cc3)nc(SCCCCCCC(=O)NO)n2)cc1 | 15.5 | 10.8% | 35.9 | 19 | 49.2 | -6.04% (active) |  | -17.6% (active) | 57.6 | 87.1% | 44.2 | 41.3 | 11.8% | 34.7 | 16.1 | 4.58% (active) | 52% | 3.36% (active) | 9.33% (active) | 
4 | O=C(Nc1ccc(Oc2ccc(F)cc2)c(Cl)c1)c1cccnn1 |  | 76.7% | 66.2 | 62.9 | 64.4 | 30.7% | 62.5% | 72.8% | 90.9 | 77.7% | 75 | 63.8 | 55% | 64.4 | 73.7 | 54.8% | 61.1% | 75.1% |  | 87.8
5 | O=[N+]([O-])c1cccc(N=NNc2cccc([N+](=O)[O-])c2)c1 | 85.8 | 92.6% | 92 | 82.8 | 86.4 | 87.3% | 76.5% | 89.1% | 99.5 | 104% | 84.6 | 89.5 | 80% | 69.7 | 95.7 | 87.5% | -2.16% (active) | 84.3% | 82.7% | 
6 | CCCCCCSc1ncnc2nc[nH]c12 | 90.8 | 103% | 86.2 | 90.1 | 85.2 | 94% | 77% | 80.1% | 101 | 105% | 83.6 | 92.4 | 64.7% | 103 | 96.8 | 95.9% | 95.2% | 101% | 84.7% | 
7 | CC(C)[N+](C)(C)CC(O)COc1cccc2ccccc12 (centres undefined) | 97.1 | 111% | 103 | 101 | 92.2 | 107% | 101% | 93.2% | 113 | 104% | 101 | 103 | 76.4% | 111 | 101 | 102% | 92.9% | 88.1% | 109% | 
8 | Cc1nn(-c2ccccc2)c(N2CCOCC2)c1-c1nc2ccc([N+](=O)[O-])cc2[nH]1 | 91.5 | 113% | 103 | 102 | 112 | 95.7% | 83.4% | 92.1% | 102 | 110% | 106 | 95.2 | 81.4% | 100 | 105 | 80% | 76.3% | 92.6% | 85.7% | 
9 | Cc1cccc([N+](=O)[O-])c1I | 113 | 106% | 106 | 93.8 | 85.5 | 109% | 107% | 101% | 114 | 112% | 95.4 | 107 | 85.1% | 113 | 105 | 100% | 93% | 87.2% | 122% | 
10 | CC(=O)n1cc(C=O)c2ccccc21 | 106 | 97.7% | 100 | 86.3 | 93.5 | 97.2% | 94.2% | 93.8% | 105 | 97.9% | 109 | 97.7 | 72% | 100 | 106 | 100% | 113% | 80.9% | 91% | 
11 | COc1ccc2c(c1)c(-c1noc(C(=O)c3cn(C)c4ncc(Br)cc34)n1)cn2C | 68.4 | 58% | 78.7 | 68.6 | 39.7 | 50.6% | 65.6% | 70.9% | 71.1 | 97.4% | 75.4 | 77.6 | 70.5% | 21.8 | 39.8 | 68.9% | 48.5% | 56.9% | 77.2% | 
12 | O=C(CCCCCCSc1nc(-c2ccc(Cl)cc2)cc(-c2ccc(Cl)cc2)n1)NO | 23.6 | 20.4% | 37.3 | 16.6 | 42.8 | 5.66% (active) | 16.1% | 2.18% (active) | 57.8 | 92.7% | 50.9 | 26.1 | 8.29% (active) | 30.7 | 15.5 | 13.4% | 81.8% | 5.2% (active) | 11.4% | 
13 | COc1ccc(C2CC(c3cc(OC)c(OC)c(OC)c3)=NN2C(C)=O)cc1OCC(=O)Nc1nc2ccc(C(F)(F)F)cc2s1 (centres undefined) | 76.2 | 79.8% | 74.2 | 67 | 67.8 | 15.1% | 52.5% | 32.5% | 65.5 | 92.3% | 83.4 | 63 | 39.5% | 57.1 | 40.4 | 57.9% | 54.1% | 72.5% | 60% | 
14 | O=C(O)CSCc1nnc2n(Cc3ccccc3)c(=O)c3c4c(sc3n12)CCCC4 | 101 | 111% | 97.3 | 102 | 101 | 103% |  | 88.1% |  | 79.3% | 93.2 | 96 | 90.2% | 127 | 89.3 | 99.2% | 112% | 81% | 71.8% | 
15 | Cc1ccc(-n2nc3n(/c2=N\C(=O)NS(=O)(=O)c2ccc(C)cc2)CCN3C2=NCCN2)cc1 | 105 | 107% | 99.2 | 105 | 96.4 | 105% | 95.9% | 113% | 101 | 109% | 99.5 | 97 | 84.1% | 101 | 94.5 | 90% | 93.5% | 107% | 112% | 
16 | O=C(Nc1ccc(Cl)c(C(F)(F)F)c1)Nc1ccc(-c2cccnc2)cc1N1CCC(CO)CC1 | 14.8 | 9.16% (active) | 29.1 | 21 | 12.4 | 11.3% | 37% | 26.6% | 32.3 | -10.3% (active) | 37.2 | 31 | 21.9% | 22.2 | 17.3 | 34.3% | 14.3% | 9.72% (active) |  | 
